PubChem BioAssay
Results filed as inconclusive are left out. The list shows a part of the results. Calls of active or inactive are those of the source.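 Rule for the calls, unless noted: active = GFP response, as percent of the DMSO control, above the screen-wide mean plus 3 SD, about 139; inconclusive = no response measured because the compound's own fluorescence interfered; inactive = the rest.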

Key:
[1] = molecular target: Regulator of G-protein signaling 16 (Homo sapiens) (UniProt O15492); test: modulators of RGS–Galpha-o binding, primary screen, biochemical, multiplexed beads, flow cytometry, RGS4/7/8/16/19 (AID 1504); conditions: multiplexed bead flow cytometry, measured here: RGS16 interaction, at 10 µM;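 note: fluorescently labeled Galpha-o bound to GDP with aluminium fluoride binding biotinylated RGS beads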
[2] = molecular target: Regulator of G-protein signaling 19 (Homo sapiens) (UniProt P49795); test: as above; conditions: multiplexed bead flow cytometry, measured here: RGS19 interaction, at 10 µM
[3] = molecular target: Regulator of G-protein signaling 7 (Homo sapiens) (UniProt P49802); test: as above; conditions: multiplexed bead flow cytometry, measured here: RGS7 interaction, at 10 µM
[4] = molecular target: Regulator of G-protein signaling 8 (Homo sapiens) (UniProt P57771); test: as above; conditions: multiplexed bead flow cytometry, measured here: RGS8 interaction, at 10 µM
[5] = disruption of biotin probe capture by avidin, counter-screen for RGS protein interaction modulators, biochemical, flow cytometry, bead-based (AID 1783;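 active = inhibition above 50%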;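 note: median green fluorescence of gated singlet beads compared with DMSO control wells; 0% = DMSO wells and 100% = complete loss of bead fluorescence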); conditions: streptavidin beads, fluorescein-biotin binding; at 10 µM, stronger effect = higher value
[6] = molecular target: Guanine nucleotide-binding protein G(o) subunit alpha (Homo sapiens) (UniProt P09471); test: RGS8-Galphao binding modulators, confirmation, biochemical, multiplexed bead flow cytometry, single concentration (AID 1836; in the data active = binding response below about 72% or above about 130%; inactive = in between;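 note: Galphao activated as GDP AlF4 complex before binding bead RGS8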); conditions: bead-based flow cytometry RGS8-Galphao binding, fluorescence; at 10 µM; actives lie on both sides
[7] = molecular target: Guanine nucleotide-binding protein G(o) subunit alpha (Homo sapiens) (UniProt P09471); test: RGS7-Galphao binding modulators, confirmation, biochemical, multiplexed bead flow cytometry, single concentration (AID 1837; in the data active = response below about 75% or above about 130%; inactive = in between;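 note: fluorescent Galphao activated with GDP and aluminum fluoride binding bead-coupled RGS7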); conditions: bead-based flow cytometry RGS7-Galphao binding; at 10 µM; actives lie on both sides
[8] = molecular target: Regulator of G-protein signaling 16 (Homo sapiens) + Guanine nucleotide-binding protein G(o) subunit alpha (Homo sapiens) (UniProt O15492+P09471); test: modulators of RGS16-Galphao protein binding, confirmation, biochemical, single concentration, multiplexed bead flow cytometry (AID 1838; in the data active = response below about 74% or above about 130%; inactive = in between;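 note: Galphao activated as the GDP aluminium fluoride complex binding bead-coupled RGS16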); conditions: bead-based flow cytometry, at 10 µM, actives lie on both sides
[9] = molecular target: Guanine nucleotide-binding protein G(o) subunit alpha (Homo sapiens) (UniProt P09471); test: modulators of RGS4-Galphao protein binding, confirmation, biochemical, single concentration, multiplexed bead flow cytometry (AID 1840; in the data active = binding response below about 74% or above about 130%; inactive = in between); conditions: at 10 µM, actives lie on both sides
[10] = molecular target: Guanine nucleotide-binding protein G(o) subunit alpha (Homo sapiens) + Regulator of G-protein signaling 19 (Homo sapiens) (UniProt P09471+P49795); test: regulators of RGS19-Galphao binding, confirmation, biochemical, single point, multiplexed bead flow cytometry (AID 1841; in the data active = response below about 50% or above about 160%; inactive = in between;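 note: 100% = no compound control and 0% = blank background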); conditions: bead-based flow cytometry RGS19-Galphao binding; at 10 µM; actives lie on both sides
[11] = yeast TOR pathway RPL19A-GFP modulators, primary screen, cell-based, S. cerevisiae, multiplex flow cytometry (AID 1862; in the data active = percent of DMSO control GFP below about 86%;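 note: lower values mimic rapamycin by blocking the RPL19A rise seen in DMSO cells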); conditions: S. cerevisiae RPL19A-GFP strain, flow cytometry fluorescence, 3 h; at 10 µM; stronger effect = lower value
[12] = modulators of MEP2-GFP levels in yeast, primary screen, S. cerevisiae, multiplex flow cytometry (AID 1867);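 note: median GFP channel fluorescence of barcode-gated MEP2-GFP cells measured by flow cytometry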; conditions: S. cerevisiae MEP2-GFP strain, 3 h, at 10 µM, stronger effect = higher value, 100% means same as DMSO wells
[13] = modulators of CIT2-GFP expression in yeast, primary screen, S. cerevisiae, GFP fusion, multiplex flow cytometry (AID 1870;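 active = percent response above a set limit, the screen-wide mean plus 3 SD, cut at about 130% in these data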;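 note: barcoded CIT2-GFP strain pooled with four other GFP strains with rapamycin as positive control; median GFP fluorescence per well over plate mean of DMSO wells so 100% = DMSO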); conditions: 3 h, at 10 µM, stronger effect = higher value
[14] = modulators of LAP4-GFP expression in yeast, primary screen, S. cerevisiae, multiplex flow cytometry (AID 1873;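 active = GFP signal, as percent of the solvent control, above the screen mean plus 3 SD, about 149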); conditions: 3 h, at 10 µM, stronger effect = higher value
[15] = modulators of AGP1-GFP expression in yeast TOR pathway, primary screen, cell-based, multiplex flow cytometry, S. cerevisiae (AID 1887;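 active = GFP signal above the screen-wide mean plus 3 SD, that is over about 124.5% of the solvent control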;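 note: AGP1-GFP fusion strain of S. cerevisiae within a five-strain barcoded multiplex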); conditions: 3 h, at 10 µM, stronger effect = higher value
[16] = RPL19A-GFP modulators, yeast TOR pathway, confirmation, cell-based, S. cerevisiae, flow cytometry, cherry picks, mother/daughter gates (AID 2270;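 active = GFP response below 50% of the DMSO control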); conditions: S. cerevisiae RPL19A-GFP strain, 3 h, at 10 µM, stronger effect = lower value, 100 = same GFP as DMSO wells
[17] = LAP4-GFP expression modulators in yeast, confirmation, cell-based, cherry picks, flow cytometry, mother/daughter gates (AID 2271;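 active = GFP response above 150% of the DMSO control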;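 note: ratio of sample to DMSO plate mean so 100% equals DMSO level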); conditions: S. cerevisiae LAP4-GFP strain, 3 h, at 10 µM, stronger effect = higher value, 100 means same as DMSO control
[18] = modulators of MEP2-GFP levels in yeast, confirmation, S. cerevisiae, flow cytometry GFP, cherry picks (AID 2272;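 active = GFP response above 150% of the DMSO control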;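 note: ratio of well signal to plate DMSO mean so 100% equals DMSO level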); conditions: S. cerevisiae MEP2-GFP strain, 3 h, at 10 µM, stronger effect = higher value
[19] = modulators of CIT2-GFP expression in yeast, confirmation, S. cerevisiae, GFP fusion, cherry picks, mother/daughter gates (AID 2274;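 active = GFP response above 150% of the DMSO level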); conditions: S. cerevisiae CIT2-GFP strain, flow cytometry, 3 h, at 10 µM, stronger effect = higher value
[20] = inhibitors of CD8+ T cell-vesicle binding, pilot screen, LFA-1/ICAM-1 modulator project, MLPCN validation set, flow cytometry (AID 2523;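 active = response below a set limit, under 55% cells CD8-positive and vesicle-bound, and CD8 cells' 90th-percentile brightness under 279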;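 for vesicle binding response: mean PE anti-B7-1 fluorescence of CD8+ cells relative to row control; 100% = QL9-loaded vesicles with DMSO vehicle in the same plate row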); conditions: 2C mouse CD8+ T cells, at 7 µM, stronger effect = lower value; double positive events: measured here: CD8+/vesicle+ event percentage
[21] = measured here: daughter cell gate
[22] = measured here: mother cell gate
[23] = measured here: daughter cell gate response
[24] = measured here: mother cell gate response

Sequence of Guanine nucleotide-binding protein G(o) subunit alpha (Homo sapiens) (P09471 whole entry, looked up): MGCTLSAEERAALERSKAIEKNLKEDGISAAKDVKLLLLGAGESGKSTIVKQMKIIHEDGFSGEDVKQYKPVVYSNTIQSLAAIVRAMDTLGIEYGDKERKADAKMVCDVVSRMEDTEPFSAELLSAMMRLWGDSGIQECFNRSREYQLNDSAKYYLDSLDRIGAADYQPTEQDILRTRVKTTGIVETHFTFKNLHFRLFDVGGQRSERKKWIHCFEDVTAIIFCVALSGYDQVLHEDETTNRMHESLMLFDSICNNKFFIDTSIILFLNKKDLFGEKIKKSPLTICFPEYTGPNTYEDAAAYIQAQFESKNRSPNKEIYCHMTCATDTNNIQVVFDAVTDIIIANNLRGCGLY
Sequence of Regulator of G-protein signaling 16 (Homo sapiens) + Guanine nucleotide-binding protein G(o) subunit alpha (Homo sapiens) (O15492 whole entry, looked up): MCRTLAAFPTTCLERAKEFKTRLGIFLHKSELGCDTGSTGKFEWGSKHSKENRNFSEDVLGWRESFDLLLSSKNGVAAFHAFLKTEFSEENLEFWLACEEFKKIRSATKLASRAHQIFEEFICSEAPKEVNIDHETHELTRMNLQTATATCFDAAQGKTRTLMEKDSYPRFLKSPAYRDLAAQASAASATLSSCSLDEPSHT
Sequence of Regulator of G-protein signaling 16 (Homo sapiens) + Guanine nucleotide-binding protein G(o) subunit alpha (Homo sapiens) (P09471 whole entry, looked up): as the sequence (P09471 whole entry, looked up) above
Sequence of Guanine nucleotide-binding protein G(o) subunit alpha (Homo sapiens) + Regulator of G-protein signaling 19 (Homo sapiens) (P09471 whole entry, looked up): as above
Sequence of Guanine nucleotide-binding protein G(o) subunit alpha (Homo sapiens) + Regulator of G-protein signaling 19 (Homo sapiens) (P49795 whole entry, looked up): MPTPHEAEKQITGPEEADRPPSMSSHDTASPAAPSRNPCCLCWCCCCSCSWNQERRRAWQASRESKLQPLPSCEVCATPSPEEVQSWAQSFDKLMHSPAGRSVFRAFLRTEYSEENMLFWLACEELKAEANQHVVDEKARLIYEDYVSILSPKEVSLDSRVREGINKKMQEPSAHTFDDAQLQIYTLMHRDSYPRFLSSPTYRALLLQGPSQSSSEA

Molecule `Cc1cc(C)n(CC(O)CN(c2ccccc2)S(=O)(=O)c2ccc3ccccc3c2)n1` (centres undefined) has an RGS16–Galpha-o binding response [1] of -6.51%, an RGS19–Galpha-o binding response [2] of 163% and an RGS7–Galpha-o binding response [3] of 1.45%. The RGS8–Galpha-o binding response [4] was 15%, the inhibition [5] was 1.1% (inactive) and the binding response (% of control) [6] was 101% (inactive). The response (percent of control binding) [7] was 104% (inactive), the response (% of control binding) [8] was 103% (inactive) and the binding response (% of control) [9] was 104% (inactive). For the same molecule, the response (percent of control binding) [10] was 98.9% (inactive).

With `COc1ccc(-c2[nH]ncc2CN(CCO)Cc2cccs2)c(F)c1` the percent of DMSO control GFP [11] was 102% (inactive), the GFP response vs DMSO [12] was 105% (inactive) and the percent response of DMSO control [13] was 104% (inactive). For the same molecule, the GFP response vs DMSO [14] was 99.1% (inactive), the GFP response, % of DMSO [15] was 105% (inactive) and the GFP response vs DMSO [16] was 96.8% (inactive). The GFP response vs DMSO [16, 21] was 97.4%, the GFP response vs DMSO [16, 22] was 98.4% and the GFP response relative to DMSO [17] was 94.1% (inactive). The GFP response relative to DMSO [17, 23] was 94.4%, the GFP response relative to DMSO [17, 24] was 94% and the GFP response vs DMSO [18] was 100% (inactive). The GFP response, % of DMSO [19] was 99.7% (inactive), the GFP response, % of DMSO [19, 21] was 103% and the GFP response, % of DMSO [19, 22] was 99.7%. For the same molecule, the double positive events [20] was 62.7% and the vesicle binding response [20] was 142% (inactive).

For `OC(CCN1CCCCC1)(c1ccccc1)c1ccccc1`, the percent of DMSO control GFP [11] was 92.8% (inactive), the GFP response vs DMSO [12] was 126% (inactive) and the percent response of DMSO control [13] was 128% (active). For the same molecule, the GFP response vs DMSO [14] was 86.9% (inactive), the GFP response, % of DMSO [15] was 91.9% (inactive) and the GFP response vs DMSO [16] was 100% (inactive). For the same molecule, the GFP response vs DMSO [16, 21] was 99%, the GFP response vs DMSO [16, 22] was 102% and the GFP response relative to DMSO [17] was 95% (inactive). The GFP response relative to DMSO [17, 23] was 97.2%, the GFP response relative to DMSO [17, 24] was 95.2% and the GFP response vs DMSO [18] was 100% (inactive). The GFP response, % of DMSO [19] was 96.5% (inactive), the GFP response, % of DMSO [19, 21] was 96.5% and the GFP response, % of DMSO [19, 22] was 85.8%. The double positive events [20] was 62.7% and the vesicle binding response [20] was 152% (inactive).
